Compound activity from PubChem BioAssay.
TcdB inh = inhibitors of Clostridioides difficile toxin B glycohydrolase; P18177; inhibition, % at 9.99 µM; TcdB glycohydrolase enzymatic assay, plate reader; AID 652162; hit rate 0.24% among 350,000; in the data active means inhibition above about 10%
Target sequence (P18177 whole entry, looked up): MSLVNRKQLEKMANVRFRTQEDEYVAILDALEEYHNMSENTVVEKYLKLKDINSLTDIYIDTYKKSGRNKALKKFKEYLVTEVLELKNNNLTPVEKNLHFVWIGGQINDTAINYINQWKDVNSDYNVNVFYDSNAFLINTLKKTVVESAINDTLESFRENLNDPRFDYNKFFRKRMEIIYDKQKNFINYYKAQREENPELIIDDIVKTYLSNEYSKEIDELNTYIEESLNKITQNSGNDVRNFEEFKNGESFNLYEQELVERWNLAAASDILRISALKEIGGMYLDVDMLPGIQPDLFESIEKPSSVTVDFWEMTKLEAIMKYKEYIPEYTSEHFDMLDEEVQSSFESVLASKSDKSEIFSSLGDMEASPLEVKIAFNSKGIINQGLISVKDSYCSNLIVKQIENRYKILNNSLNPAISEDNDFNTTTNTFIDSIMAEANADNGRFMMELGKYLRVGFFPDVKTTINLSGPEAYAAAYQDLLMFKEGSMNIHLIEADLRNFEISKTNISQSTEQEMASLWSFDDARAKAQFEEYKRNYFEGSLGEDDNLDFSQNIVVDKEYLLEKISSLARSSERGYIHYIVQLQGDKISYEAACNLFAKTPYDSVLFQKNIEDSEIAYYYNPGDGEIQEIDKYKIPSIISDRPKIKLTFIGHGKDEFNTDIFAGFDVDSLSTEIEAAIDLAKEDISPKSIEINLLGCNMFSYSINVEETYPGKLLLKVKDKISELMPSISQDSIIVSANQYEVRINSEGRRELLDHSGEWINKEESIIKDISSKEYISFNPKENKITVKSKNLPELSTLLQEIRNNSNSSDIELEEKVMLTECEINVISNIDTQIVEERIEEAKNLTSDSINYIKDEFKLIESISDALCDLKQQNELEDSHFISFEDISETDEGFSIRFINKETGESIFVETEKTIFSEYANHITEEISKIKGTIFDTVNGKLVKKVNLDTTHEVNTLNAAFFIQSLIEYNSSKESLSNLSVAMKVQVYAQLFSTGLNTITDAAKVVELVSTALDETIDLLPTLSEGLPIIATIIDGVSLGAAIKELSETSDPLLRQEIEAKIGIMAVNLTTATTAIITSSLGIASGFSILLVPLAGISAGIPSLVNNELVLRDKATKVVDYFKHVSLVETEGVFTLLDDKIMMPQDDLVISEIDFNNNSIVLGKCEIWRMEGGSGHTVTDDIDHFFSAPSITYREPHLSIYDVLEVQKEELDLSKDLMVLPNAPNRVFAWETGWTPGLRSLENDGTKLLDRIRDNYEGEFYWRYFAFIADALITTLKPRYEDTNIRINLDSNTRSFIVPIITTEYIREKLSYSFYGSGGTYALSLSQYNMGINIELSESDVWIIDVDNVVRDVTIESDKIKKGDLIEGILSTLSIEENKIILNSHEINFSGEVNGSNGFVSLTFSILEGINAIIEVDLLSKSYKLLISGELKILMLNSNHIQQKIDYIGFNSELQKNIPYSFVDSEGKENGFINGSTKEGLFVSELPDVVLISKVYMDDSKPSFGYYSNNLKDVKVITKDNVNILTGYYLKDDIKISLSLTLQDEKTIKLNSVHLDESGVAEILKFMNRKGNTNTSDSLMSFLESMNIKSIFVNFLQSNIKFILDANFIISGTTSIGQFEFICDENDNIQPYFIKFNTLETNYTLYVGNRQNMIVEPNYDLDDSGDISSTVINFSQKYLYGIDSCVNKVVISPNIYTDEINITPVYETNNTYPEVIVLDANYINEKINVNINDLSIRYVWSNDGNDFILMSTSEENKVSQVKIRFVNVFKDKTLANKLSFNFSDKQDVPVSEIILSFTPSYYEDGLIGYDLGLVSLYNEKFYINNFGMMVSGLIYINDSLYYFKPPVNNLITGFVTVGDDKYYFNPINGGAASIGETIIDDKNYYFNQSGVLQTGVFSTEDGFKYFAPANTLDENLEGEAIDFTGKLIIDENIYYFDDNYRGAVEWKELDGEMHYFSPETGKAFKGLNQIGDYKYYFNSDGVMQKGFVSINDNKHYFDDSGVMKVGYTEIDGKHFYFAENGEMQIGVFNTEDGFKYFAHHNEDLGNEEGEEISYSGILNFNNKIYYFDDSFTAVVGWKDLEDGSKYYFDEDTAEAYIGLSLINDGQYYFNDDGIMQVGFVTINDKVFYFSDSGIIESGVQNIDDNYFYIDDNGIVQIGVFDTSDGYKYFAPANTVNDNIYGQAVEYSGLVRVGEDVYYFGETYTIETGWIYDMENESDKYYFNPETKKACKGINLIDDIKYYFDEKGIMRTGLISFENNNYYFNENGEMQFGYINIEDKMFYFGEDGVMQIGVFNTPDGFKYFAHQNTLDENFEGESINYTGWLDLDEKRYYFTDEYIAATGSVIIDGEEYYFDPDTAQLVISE
BioA inh = blocks M. tuberculosis BioA enzyme activity | purified M. tuberculosis BioA enzyme, plate reader | inhibition, % at 9.99 µM | hit rate 0.096% among 360,000; in the data active means inhibition above about 40%; inconclusive means no clear call, values can overlap the other calls
FadD28 binding = inhibitors of Mycobacterium tuberculosis FadD28 bisubstrate binding. FadD28 bisubstrate probe binding, fluorescence polarization. inhibition, % at 12.5 µM. hit rate 0.22% among 360,000. AID 588549; in the data active means inhibition above about 8.5%, passing the limit was not always enough; inconclusive means no clear call, values can overlap the other calls
PrP 5UTR inh = suppresses PrP 5' UTR mRNA reporter expression; inhibition, % (no concentration beside the values); cell-based PrP 5' UTR mRNA reporter, plate reader; hit rate 0.35% among 340,000; in the data active means inhibition above about 52%
PfHsp40 rescue = compounds rescuing yeast from Plasmodium falciparum HSP40 toxicity; S. cerevisiae expressing PfHsp40, growth rescue, ATP luminescence; growth rescue, % at 12.5 µM; hit rate 0.68% among 340,000; in the data active means growth rescue above about 28%, passing the limit was not always enough; inconclusive means no clear call, values can overlap the other calls;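 further: yeast W303a lacking pdr1 and pdr3 grown in galactose medium; growth measured after three days at 30 °C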
Numbers stand for hits. A selection: hits, their analogues and other compounds. The true share with any hit is near 1.1%.

What do the screens show for `O=C(Nc1sc2c(c1C(=O)O)CCCCC2)c1ccccc1`?
TcdB inh: inactive; FadD28 binding: inactive; PrP 5UTR inh: inactive; PfHsp40 rescue: inactive

How did CC[C@H](C)[C@@H]1NC(=O)c2cc([N+](=O)[O-])cc(I)c2NCC[C@@H](C(N)=O)NC(=O)[C@H](CCCN=C(N)N)NC1=O do in these assays?
TcdB inh: 10.2

Results for Cc1ccc(NP(=O)(Oc2ccccc2F)Oc2ccccc2F)cc1 ?
BioA inh: inactive; FadD28 binding: inactive; PfHsp40 rescue: inactive

Results for Cc1ccc(CONC(=O)c2ccc([N+](=O)[O-])cc2)cc1 ?
TcdB inh: inactive; BioA inh: inactive; FadD28 binding: inactive; PrP 5UTR inh: inactive; PfHsp40 rescue: 38

What do the screens show for `COc1ccc(S(=O)(=O)Nc2ccc3c(c2)C(=O)N([C@H](C)CO)C[C@@H](C)[C@H](CN(C)S(=O)(=O)c2ccccc2)OCCCC[C@H](C)O3)cc1`?
TcdB inh: inactive

What do the screens show for `S=c1[nH]nc(-c2ccccn2)n1/N=C/c1ccc(Cl)cc1`?
TcdB inh: 15; FadD28 binding: inactive; PrP 5UTR inh: inactive; PfHsp40 rescue: inactive

How did CC1(C(=O)OCC(=O)Nc2ccc3ccccc3c2)CC1(Cl)Cl (centres undefined) do in these assays?
TcdB inh: inactive; BioA inh: inactive; FadD28 binding: inactive; PrP 5UTR inh: inactive; PfHsp40 rescue: 46

How did C/C(=N\Nc1ccc(Cl)c(C(=O)O)c1)c1ccc2c(c1)OCO2 do in these assays?
TcdB inh: inactive; BioA inh: inactive; FadD28 binding: inactive; PrP 5UTR inh: inactive; PfHsp40 rescue: inactive

What do the screens show for `CC(=O)Nc1ccc(OC(=O)Oc2ccc(NC(C)=O)cc2)cc1`?
TcdB inh: 11.2; BioA inh: inactive; FadD28 binding: inactive; PrP 5UTR inh: inactive; PfHsp40 rescue: inactive

Results for Cc1nc2[nH]c(=S)[nH]c2c(=O)[nH]1 ?
TcdB inh: 28.5; BioA inh: inactive; FadD28 binding: inactive; PrP 5UTR inh: inactive; PfHsp40 rescue: inactive

What do the screens show for `C[C@@H]1CN([C@H](C)CO)C(=O)Cc2cc(NC(=O)Cc3cn(C)c4ccccc34)ccc2O[C@H]1CN(C)C(=O)Nc1cccc2ccccc12`?
TcdB inh: inactive; BioA inh: inactive

What do the screens show for `COc1cc(NC(=O)C2CCCN(c3ncnc4c3nc3n4CCCCC3)C2)cc(OC)c1OC` (centres undefined)?
TcdB inh: inactive; BioA inh: inactive; FadD28 binding: inactive; PrP 5UTR inh: inactive; PfHsp40 rescue: 44

Results for Cc1cccnc1NC(=S)Nc1ncccc1C ?
TcdB inh: inactive; BioA inh: inactive; FadD28 binding: inactive; PrP 5UTR inh: inactive; PfHsp40 rescue: inactive

What do the screens show for `O=C(CCCN1C(=O)/C(=C/c2ccco2)SC1=S)Nc1ccccc1C(=O)O`?
TcdB inh: inactive; FadD28 binding: 45; PrP 5UTR inh: inactive; PfHsp40 rescue: inactive

What do the screens show for `Nc1ncc(-n2cncn2)c(-c2ccccc2)n1`?
TcdB inh: inactive; FadD28 binding: inactive; PrP 5UTR inh: inactive; PfHsp40 rescue: inactive

Results for O=C(NCCS(=O)(=O)NCCc1ccccc1)c1ccc2c(c1)OCO2 ?
TcdB inh: inactive; BioA inh: inactive; FadD28 binding: inactive; PrP 5UTR inh: inactive; PfHsp40 rescue: inactive

How did Oc1c(C(c2ccc(Cl)cc2)N2CCCC2)cc(Cl)c2cccnc12 (centres undefined) do in these assays?
TcdB inh: inactive; FadD28 binding: inactive; PrP 5UTR inh: inactive; PfHsp40 rescue: 53

Results for Cc1ccc(-n2c(O)c(C=Nc3ccccc3N)c(=O)[nH]c2=O)cc1C ?
BioA inh: inactive; FadD28 binding: inactive; PrP 5UTR inh: inactive; PfHsp40 rescue: 40

Results for Cn1nc(-c2ccccn2)nc2c(=O)n(C)c(=O)nc1-2 ?
TcdB inh: inactive; BioA inh: inactive; FadD28 binding: inactive; PrP 5UTR inh: inactive; PfHsp40 rescue: inactive

How did Oc1ccc(/C=N/n2c(C3CCCCC3)n[nH]c2=S)c(O)c1 do in these assays?
TcdB inh: inactive; BioA inh: inactive; FadD28 binding: inconclusive; PrP 5UTR inh: inactive; PfHsp40 rescue: inactive

How did COc1ccc(/C=C(/C#N)c2cccnc2)cc1OC do in these assays?
TcdB inh: inactive; BioA inh: 58.0; FadD28 binding: inactive; PrP 5UTR inh: inactive; PfHsp40 rescue: inactive

Results for C=CCNc1n[nH]c(=S)s1 ?
TcdB inh: 15.0; BioA inh: inactive; FadD28 binding: inactive

What do the screens show for `COc1ccc(C2C(C#N)=C(N)SC(N)=C2C#N)cc1OC`?
BioA inh: 43; FadD28 binding: inactive; PrP 5UTR inh: inactive; PfHsp40 rescue: inactive
